The panel holds about 79,000 compounds, 15% with a hit somewhere; the sample as a whole holds those more often. A number with no mark means an inactive call. The source made the active and inactive calls. No stated cut-off is given here; in the data, active means growth inhibition above about 70%; inactive means the rest.
Columns and labels:
[1] = NCI Yeast Anticancer Drug Screen. Data for the rad50 strain (AID 155);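 further: 0% = growth of vehicle-only cultures of the same strain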; details: S. cerevisiae rad50 strain growth inhibition, hits give high values
Procedure, shortened: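 Cells are treated with compound, grown, and their growth is then scored against vehicle-only cultures of the same repair-deficient yeast strain.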

[2] = NCI Yeast Anticancer Drug Screen. Data for the mec2-1 strain (AID 157); details: S. cerevisiae mec2-1 strain, hits give high values
Procedure, shortened: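 Using mec2-1 yeast: add compound, measure growth, express inhibition versus vehicle-treated cultures.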

[3] = NCI Yeast Anticancer Drug Screen. Data for the sgs1 mgt1 strain (AID 161);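 further: 0% = growth of cultures given vehicle only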; details: S. cerevisiae sgs1 mgt1 strain, hits give high values
Procedure, shortened: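 Growth of a repair-deficient yeast mutant was monitored after compound treatment and expressed as inhibition relative to vehicle-treated cultures.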

[4] = NCI Yeast Anticancer Drug Screen. Data for the cln2 rad14 strain (AID 165);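 further: 0% = growth equal to vehicle treated cultures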; details: S. cerevisiae cln2 rad14 strain, hits give high values
Procedure, shortened: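 Yeast strain cln2 rad14, bearing defects in cell cycle control and DNA repair, serves as the test system; values reflect growth inhibition compared with vehicle.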

[5] = NCI Yeast Anticancer Drug Screen. Data for the bub3 strain (AID 167); details: S. cerevisiae bub3 mutant strain, hits give high values
Procedure, shortened: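 Part of a panel of yeast mutants defective in DNA damage repair or cell cycle regulation. Each strain is grown with compound, and inhibition is calculated relative to solvent-treated cultures.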

[6] = NCI Yeast Anticancer Drug Screen. Data for the mlh1 rad18 strain (AID 175); details: S. cerevisiae mlh1 rad18 strain growth inhibition, hits give high values
Procedure, shortened: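 Steps: expose repair-defective yeast to compound; measure growth; express inhibition against vehicle-treated controls.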

[7] = at 5.0 µM (retest, dose inferred, filed as 0.5)
[8] = at 50.0 µM (retest, dose inferred, filed as 5.0)

Row | SMILES | growth inhibition [1, 7] | growth inhibition [1, 8] | growth inhibition ([1]; at 50.0 µM) | growth inhibition [2, 7] [%] | growth inhibition [2, 8] | growth inhibition ([2]; at 50.0 µM) | growth inhibition [3, 7] | growth inhibition [3, 8] | growth inhibition ([3]; at 50.0 µM) | growth inhibition [4, 7] | growth inhibition [4, 8] | growth inhibition ([4]; at 50.0 µM) | growth inhibition [5, 7] | growth inhibition [5, 8] | growth inhibition ([5]; at 50.0 µM) | growth inhibition [6, 7] [%] | growth inhibition [6, 8] | growth inhibition ([6]; at 50.0 µM)
1 | CN(C)c1ccc(N=Nc2cccc3ccccc23)cc1 | 8% | 75% (active) | 34% | 3 | 89% (active) | 0.15% | 10% | 85% (active) | 4.3% | 1% | 51% | 50.2% | -5% | 88% (active) | -5.65% | -6 | 42% | 12.5%
2 | O=C(NNc1nc(-c2ccccc2)cs1)Nc1ccccc1 | 30% | 54% | 77.2% (active) | 19 | 44% | 90.1% (active) | 99% (active) | 98% (active) | 88.5% (active) | 98% (active) | 97% (active) | 23.6% | 99% (active) | 97% (active) | 83.8% (active) | 48 | 66% | 75.1% (active)
3 | CCOC(=O)CNC(=O)Sc1ccc(C(C)(C)C)cc1C | 17% | 32% | 0.05% | 22 | 74% (active) | 19.8% | 17% | 60% | 82% (active) | 19% | 84% (active) | 75.7% (active) | 14% | 92% (active) | 69.7% | 29 | 50% | 26.7%
4 | O=C(O)/C(=C/c1c(O)ccc2ccccc12)c1csc(-c2nc(/C(=C\c3c(O)ccc4ccccc34)C(=O)O)cs2)n1 | 74% (active) | 74% (active) | 89.6% (active) | 48 | 48% | 92% (active) | 74% (active) | 74% (active) | 92% (active) | 46% | 46% | 90% (active) | 49% | 49% | 90.2% (active) | 68 | 68% | 88% (active)
5 | CC(=O)Nc1ccc2c(c1)[nH]c(=O)c1cc(Cl)ccc12 | 60% | 96% (active) | 82.8% (active) | 18 | 63% | -1.45% | 12% | 72% (active) | 7.25% | -20% | 76% (active) | 0.95% | 4% | 7% | -7.95% | 29 | 91% (active) | 35.5%
6 | Cc1ccc(S(=O)(=O)N(c2ccccc2-c2ccccc2)C(C)C(=O)O)cc1 (stereo not given) | 2% | 67% | 92.3% (active) | 13 | 80% (active) | 88.3% (active) | 20% | 62% | 96% (active) | 3% | 76% (active) | 91.5% (active) | 4% | 66% | 82.5% (active) | 5 | 87% (active) | 94.3% (active)
7 | Cc1ccc(N=C(N)NN=C(c2ccc(Cl)cc2)c2ccc(Cl)cc2)cc1 | 10% | 67% | 65.7% | 4 | 38% | 98.5% (active) | 7% | 35% | 57.6% | 8% | 22% | 98% (active) | 6% | 24% | 97.2% (active) | 5 | 38% | 50.3%
8 | CN(C)c1cc2nc3ccccc3nc2cc1O | 2% | 46% | 62.9% | -1 | 53% | 15.6% | -1% | 26% | 34.6% | -7% | 34% | 45.8% | -3% | 59% | 94.5% (active) | 7 | 76% (active) | 81.9% (active)
9 | Cn1cc(C2=CC(=O)C=CC2=O)c2ccccc21 | 0% | 97% (active) | 98.1% (active) | 8 | 99% (active) | 98.6% (active) | 4% | 98% (active) | 98.8% (active) | -2% | 98% (active) | 98.2% (active) | -4% | 97% (active) | 98.2% (active) | 2 | 98% (active) | 98.5% (active)
10 | O=C1c2ccccc2C(=O)c2sccc21 | -97% | 91% (active) | 95.8% (active) | -36 | 51% | 84.8% (active) | -43% | 62% | 93.8% (active) | -56% | 32% | 56.3% | -36% | 90% (active) | 90.5% (active) | -75 | 92% (active) | 93.9% (active)

Source: PubChem BioAssay (NCI)
